According to PubChem BioAssay (Tox21):
Where “and” joins values, the source holds several entries; their conditions need not be identical. Equal values may be shown once. Calls of active or inactive are those of the source. Where a call stands in place of a potency, no number is given. The call rests on the fitted dose curve.

target: Acetylcholinesterase (Homo sapiens) (UniProt P22303); assay: Acetylcholinesterase (AChE) small molecule antagonists: enzyme-based qHTS assay (AID 1347397); settings: Potency: AChE enzyme activity inhibition; series mostly up to 115 µM; activity change, negative = inhibition: at the top concentration; further: nearly all actives have a fitted effect of over 55% in size
Source text: National Center for Advancing Translational Sciences [NCATS]
Division of Preclinical Innovation [DPI]
U.S. Environmental Protection Agency [EPA]
National Institutes of Environmental Health Sciences [NIEHS]
National Toxicology Program [NTP]
U.S. Food and Drug Administration [FDA]
Acetylcholinesterase (AChE) is the primary cholinesterase in the body that hydrolyzes a key neurotransmitter, acetylcholine. Inhibition of AChE activity can lead to neurotoxicity. The known inhibitors include organophosphorous pesticides (OP), chemical warfare agents, drugs, and various phytochemicals.
An enzyme-based assay with the recombinant human AChE and Amplite Colormetric acetylcholinesterase assay kit (AAT Bioquest, Sunnyvale, CA) was used to evaluate the chemicals in the Tox21 10K library that inhibit AChE activity. The assay uses 5, 5-dithiobis-(2-nitrobenzoic acid) (DTNB) to quantify the thiocholine produced from the hydrolysis of acetylthiocholine by AChE.
Tox21 Assay Protocol Summary:
For the enzyme-based AChE assay, recombinant human AChE (50 mU/mL) in 4 uL/well was dispensed into black, clear-bottom 1536-well plates using a Multidrop Combi dispenser (Thermo Scientific, MA). Then, 23 nL of compound or DMSO (vehicle control) was transferred into the assay plates by a Pintool Station (Wako Automation, CA). The plates were incubated for 30 min at room temperature, followed by the addition of 4 uL of colorimetric detection cocktail solution (DTNB, acetylthiocholine) into each well using a Flying Reagent Dispenser (Beckman Coulter, CA) and then 10 min incubation at room temperature.
Potency means the concentration at half of the fitted maximal effect.

Sequence of Acetylcholinesterase (Homo sapiens) (P22303 whole entry, looked up): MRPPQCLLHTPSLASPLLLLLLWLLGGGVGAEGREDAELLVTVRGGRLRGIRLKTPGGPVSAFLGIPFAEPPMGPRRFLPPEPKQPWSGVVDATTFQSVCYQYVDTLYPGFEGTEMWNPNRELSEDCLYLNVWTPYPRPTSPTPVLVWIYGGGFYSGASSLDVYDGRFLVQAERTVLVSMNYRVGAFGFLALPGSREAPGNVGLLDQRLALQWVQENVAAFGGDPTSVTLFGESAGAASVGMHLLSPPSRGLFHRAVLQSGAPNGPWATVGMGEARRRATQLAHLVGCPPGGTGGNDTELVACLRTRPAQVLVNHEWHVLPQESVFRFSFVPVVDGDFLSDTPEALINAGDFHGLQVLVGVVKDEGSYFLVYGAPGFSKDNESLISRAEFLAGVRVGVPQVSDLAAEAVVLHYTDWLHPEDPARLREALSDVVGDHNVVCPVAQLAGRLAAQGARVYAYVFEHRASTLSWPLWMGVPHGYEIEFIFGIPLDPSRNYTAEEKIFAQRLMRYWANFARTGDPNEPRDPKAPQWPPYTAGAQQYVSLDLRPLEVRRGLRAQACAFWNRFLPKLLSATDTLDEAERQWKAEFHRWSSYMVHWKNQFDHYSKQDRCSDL

Compound	Potency	activity change, negative = inhibition
Cc1cc(O)ccc1Cl	inactive	
OCc1ccco1	inactive	
C=CC#N	inactive	
C=CC(=O)OCCCCCC(C)C	inactive	
CN(C)NC(=O)CCC(=O)O	inactive	
Nc1ccc([As](=O)(O)O)cc1	inactive	
CC(C)(C)C(=O)CCl	inactive	
CC12CC1(C)C(=O)N(c1cc(Cl)cc(Cl)c1)C2=O (stereo not given)	inactive	
O=C(O)Cc1ccccc1	inactive	
Cc1ccc(N=C=O)cc1N=C=O	inactive	
Cc1cc(Cl)ccc1OC(C)C(=O)O (stereo not given)	inactive	
CC(C)CCCCCCOC(=O)c1ccccc1C(=O)OCCCCCCC(C)C	inactive	
Nc1nc(N)nc(NC2CC2)n1	inactive	
CN(C)C(=O)C(c1ccccc1)c1ccccc1	inactive	
O=C(O)COc1ccccc1	inactive	
CC[N+](=O)[O-]	inactive	
Cl[C@H]1OCCO[C@@H]1Cl	inactive	
O=C(O)c1cc(Oc2ccc(C(F)(F)F)cc2Cl)ccc1[N+](=O)[O-]	inactive	
CNc1cnn(-c2cccc(C(F)(F)F)c2)c(=O)c1Cl	inactive	
FC(F)(F)c1ccc(Cl)cc1	inactive	

Compound	Potency	activity change, negative = inhibition
O=C(O)C1C(C(=O)O)C2(Cl)C(Cl)=C(Cl)C1(Cl)C2(Cl)Cl (stereo not given)	inactive	
COC(=O)Nc1cccc(OC(=O)Nc2cccc(C)c2)c1	inactive	
CN1C(=O)CCS(=O)(=O)C1c1ccc(Cl)cc1 (stereo not given)	inactive	
CSc1nnc(C(C)(C)C)c(=O)n1N	inactive	
N#Cc1cccc(C#N)c1	inactive	
CN(C)CCC#N	inactive	
CCSC(=O)N1CCCCCC1	inactive	
O=C(O)CCCc1ccc(N(CCCl)CCCl)cc1	inactive	
CCCCC(CC)C(=O)Cl (stereo not given)	inactive	
CCOP(=S)(OCC)Oc1cc(C)nc(C(C)C)n1		-8.17% [at 53 µM] (inactive)
CC(=O)C1CCOC1=O (stereo not given)	inactive	
CCOc1ccc(N)cc1	inactive	
Nc1ncc([N+](=O)[O-])s1	inactive	
C=CCN=C=S	inactive	
O=[N+]([O-])c1ccc(Cl)c(Cl)c1	inactive	
Cl/C=C/Cl	inactive	
C[C@H]1C(=O)O[C@@H]2CCN3CC=C(COC(=O)[C@](C)(O)[C@]1(C)O)[C@H]23	inactive	
CC(=O)/C=C/c1ccccc1	inactive	
Sc1ccccc1	inactive	
CCOC(=O)CC(SP(=O)(OC)OC)C(=O)OCC (stereo not given)	3.38 µM (active) and 5.64 µM (active)	
